“And” between values parts separate entries of the source, which are not always exact repeats. Identical values can stand only once. Unmarked numbers belong to inactive results. Results filed as inconclusive are left out. Entries that show only a call come without a potency. The source made the active and inactive calls. Unless noted, calls come from the whole dose curve; as a rule, active = well fitted curve in either direction with a large enough effect (not every such curve was filed as active); inconclusive = small, poorly fitted or top-dose-only effect, or another doubt; inactive = flat fitted curve, though single readings scatter.
What was measured:
[1] = AP1 Signaling Pathway (AID 357); conditions: ME-180 AP-1-bla reporter, EGF-induced, beta-lactamase ratio, 5 h; at 7.69 µM (top of the series) unless noted;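 note: ME-180 reporter cells stimulated with EGF at its EC50 level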
How it was run: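 Read-out was the 460nm/530nm emission ratio (excitation 405nm) after CCF4 loading for 2.5 hours at room temperature. Cells carried an AP-1-driven beta-lactamase reporter, were stimulated with EC50 EGF plus compound for 5 hours, and AC50 values came from titrations.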

[2] = molecular target: Cytochrome P450 1A2 (Homo sapiens) (UniProt P05177); test: p450-cyp1a2 (AID 410; calls by dose curve; note: potency is the fitted concentration of half-maximal effect)
How it was run: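 Read-out is luminescence from luciferin produced by CYP1A2 demethylation of Luciferin-ME (100uM, at Km). Detection reagent stopped the 60 min NADPH-dependent reaction; signals were normalized to 57 uM furafylline.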

[3] = Stat Signaling Pathway (AID 446); conditions: ME-180 (cervical carcinoma) SIE beta-lactamase reporter, IL-6 stimulated, 5 h;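 note: ME-180 cervical cancer cells given 40 pM IL-6 alongside compound; SIE-controlled beta-lactamase reporter measured as 460/530 nm FRET emission ratio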
How it was run: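 Normalization used AC90 stimulation (300 pM IL-6) and AC90 inhibition (125 nM pan-JAK inhibitor at 40 pM IL-6). The underlying signal is SIE-driven beta-lactamase in ME-180 cells after 5 h IL-6 exposure with compound.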

[4] = molecular target: Glucocorticoid receptor (Homo sapiens) (UniProt P04150); test: GR-GFP Redistribution (AID 450;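 active = compounds whose dose series gives a full or clear partial fitted curve of increased nuclear translocation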; note: potency is the fitted concentration of half-maximal effect); conditions: U2OS GR-GFP nuclear translocation, laser cytometry, 2 h
[5] = molecular target: Glucocorticoid receptor (Homo sapiens) (UniProt P04150); test: GR-EFC Redistribution (AID 451; calls by dose curve; note: potency is the fitted concentration of half-maximal effect); conditions: CHO-K1 GR-EFC translocation, beta-gal luminescence, 2 h
How it was run: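 CHO-K1 cells expressing nuclear EA and GR-ED fragments of b-gal; compounds titrated up to 46 uM final, 2 h at 37 C. GR nuclear translocation read as complemented b-gal luminescence after 1 h RT detection.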

[6] = molecular target: Mitogen-activated protein kinase 10 (Mus musculus) (UniProt Q61831); test: JNK3 AlphaScreen Assay (AID 530);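 note: kinase came from lysate of stimulated human HepG2 cells; signal reports phosphorylation of biotinylated GST-cJun 1-79 at Ser73 with 10 µM ATP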
How it was run: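 HepG2 lysate (IL-1b/TNFa pre-activated) + biotin-GST-cJun 1-79 + anti-pSer73 cJun; cpd titration, 15 min RT; ATP 10 uM start; Tris pH 7.6, MgCl2, DTT, vanadate; beads in EDTA buffer; AlphaScreen.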

[7] = NFAT Signaling Pathway (AID 444); conditions: Jurkat NFAT-bla M1, carbachol, beta-lactamase ratio, 5 h; at 7.69 µM (top of the series) unless noted;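 note: carbachol stimulus at about its EC50 of 1 µM final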
How it was run: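 Jurkat cells with NFAT-driven β-lactamase reporter and co-expressed M1 receptor, stimulated with carbachol (final 1 uM, ~EC50), compound titration, 5 h at 37 °C. CCF4 loaded 1 h at RT; 460/530 nm ratio gave %activity and AC50.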

[8] = molecular target: 3',5'-cyclic-AMP phosphodiesterase 4B (Homo sapiens) (UniProt Q07343); test: qHTS Assay for Inhibitors of PDE-IV (AID 607; active = well fitted activation curve with a large enough effect in the main read-out, with a control signal flat, not every such curve was filed as active)
How it was run: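 HEK293 ACTOne cells with CNG channel (1000/well), endogenous PDE4; membrane potential dye, compounds up to 22.9 uM final. Fluorescence Ex 535/Em 590; RO 20-1724 (100 uM final) as reference.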

[9] = molecular target: Guanine nucleotide-binding protein G(i) subunit alpha-1 (Homo sapiens) (UniProt P63096); test: qHTS Assay for Inhibitors of RGS12 GoLoco Motif Activity (Green Fluorophore) (AID 879; active = well fitted curve in the direction sought with a large enough effect; an effect the other way counts as inactive or inconclusive;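 note: negative values mean loss of peptide binding seen as reduced polarization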)
How it was run: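 A drop in FITC polarization marked displacement of the FITC-tagged RGS12 GoLoco peptide (10 nM) from Gαi1 (50 nM). Compounds were incubated 10 min at room temperature in Tris pH 7.5 buffer containing 150 mM NaCl, 0.1 mM GDP and 0.05% NP40; unlabeled peptide titration served as control.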

[10] = qHTS Assay for Identification of Small Molecule Agonists for Thrombopoietin (TPO) Signaling Pathway (AID 917; active = well fitted curve in the direction sought with a large enough effect; an effect the other way counts as inactive or inconclusive)
How it was run: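 First, Ba/F3 cells with human TPO receptor were held overnight without IL-3. Next, compounds and TPO (26 pM final) were added. After 24 hrs at 37 C, luciferase detection reagent was added and luminescence measured following 10 min at room temperature.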

[11] = molecular target: Pyruvate kinase (Leishmania mexicana) (UniProt Q27686); test: qHTS Validation Assay for Inhibitors of Leishmania Mexicana Pyruvate Kinase (AID 945; active = well fitted curve in the direction sought with a large enough effect; an effect the other way counts as inactive or inconclusive)
How it was run: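 Substrate mix (0.5 mM PEP, 0.1 mM ADP, 7 mM MgCl2, 50 mM KCl, pH 7.2 imidazole) received compound by pin tool, then 0.2 nM LmPYK E451W. After 1 h at room temperature, PKLight was added and luminescence measured.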

[12] = molecular target: Pyruvate kinase PKM (Homo sapiens) (UniProt P14618); test: qHTS Assay for Activators of Human Muscle Pyruvate Kinase (AID 954; active = well fitted curve in the direction sought with a large enough effect, not every such curve was filed as active)
How it was run: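 Compound pinned into substrate mix (0.5 mM PEP, 0.1 mM ADP), then 0.1 nM PKM2 added; 1 h, RT. Stop/detection luciferase reagent added, luminescence read. Normalized to no-inhibition and no-enzyme or reference-inhibitor controls.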

[13] = molecular target: Alpha-galactosidase A (Homo sapiens) (UniProt P06280); test: Counterscreen for Glucocerebrosidase Inhibitors: qHTS Assay for Human alpha-Galactosidase at pH 4.5 (AID 992; active = well fitted curve in the direction sought with a large enough effect; an effect the other way counts as inactive or inconclusive)
How it was run: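 Steps: enzyme (2 nM final), then compound across 0.7 nM to 77 uM, then 80 uM fluorogenic galactopyranoside substrate; incubate 20 min at room temperature; quench at pH 10; measure fluorescence at 365/440 nm.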

[14] = molecular target: alpha-glucosidase (Oryza sativa, rice) (UniProt Q653V4); test: Counterscreen for Glucocerebrosidase Inhibitors: qHTS Assay for Rice alpha-Glucosidase at pH 5.0 (AID 997; active = well fitted curve in the direction sought with a large enough effect; an effect the other way counts as inactive or inconclusive)
How it was run: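 Endpoint fluorogenic assay at pH 5.0: compounds (0.7 nM to 77 uM) titrated against 4 nM rice enzyme and 400 uM 4-MU-alpha-glucoside for 20 min at room temperature; NaOH/glycine stop, read ex 365/em 440 nm, Hill-fitted AC50.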

[15] = molecular target: Cytochrome P450 3A4 (Homo sapiens) (UniProt P08684); test: qHTS Assay for Activators of Cytochrome P450 3A4 (AID 885; active = well fitted curve in the direction sought with a large enough effect; an effect the other way counts as inactive or inconclusive; note: nearly all actives have a fitted effect of over 65% in size)
How it was run: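 Human CYP3A4 dealkylates Luciferin-PPXE to luciferin, which luciferase detection converts to light. Substrate was at its KM (25uM), buffer 200mM KPO4, reaction 60 min at RT.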

[16] = at 7.69 µM (top of the series) unless noted

Chain of Pyruvate kinase (Leishmania mexicana) (Q27686 2-499 E452W): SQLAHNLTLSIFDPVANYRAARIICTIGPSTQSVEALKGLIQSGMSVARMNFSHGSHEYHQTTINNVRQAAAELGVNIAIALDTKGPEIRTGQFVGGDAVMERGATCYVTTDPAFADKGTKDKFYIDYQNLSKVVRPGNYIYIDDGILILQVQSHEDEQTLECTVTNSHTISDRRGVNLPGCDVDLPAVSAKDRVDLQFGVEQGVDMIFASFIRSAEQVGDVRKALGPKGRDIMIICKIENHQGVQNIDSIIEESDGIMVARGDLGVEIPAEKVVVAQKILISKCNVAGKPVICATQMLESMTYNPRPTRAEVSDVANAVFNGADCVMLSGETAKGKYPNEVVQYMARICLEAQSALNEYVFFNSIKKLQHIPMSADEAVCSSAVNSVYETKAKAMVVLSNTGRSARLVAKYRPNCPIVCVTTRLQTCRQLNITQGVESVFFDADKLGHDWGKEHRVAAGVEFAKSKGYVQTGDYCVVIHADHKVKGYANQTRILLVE
Chain of Glucocorticoid receptor (Homo sapiens) (P04150 whole entry, looked up, the tested form may be a part): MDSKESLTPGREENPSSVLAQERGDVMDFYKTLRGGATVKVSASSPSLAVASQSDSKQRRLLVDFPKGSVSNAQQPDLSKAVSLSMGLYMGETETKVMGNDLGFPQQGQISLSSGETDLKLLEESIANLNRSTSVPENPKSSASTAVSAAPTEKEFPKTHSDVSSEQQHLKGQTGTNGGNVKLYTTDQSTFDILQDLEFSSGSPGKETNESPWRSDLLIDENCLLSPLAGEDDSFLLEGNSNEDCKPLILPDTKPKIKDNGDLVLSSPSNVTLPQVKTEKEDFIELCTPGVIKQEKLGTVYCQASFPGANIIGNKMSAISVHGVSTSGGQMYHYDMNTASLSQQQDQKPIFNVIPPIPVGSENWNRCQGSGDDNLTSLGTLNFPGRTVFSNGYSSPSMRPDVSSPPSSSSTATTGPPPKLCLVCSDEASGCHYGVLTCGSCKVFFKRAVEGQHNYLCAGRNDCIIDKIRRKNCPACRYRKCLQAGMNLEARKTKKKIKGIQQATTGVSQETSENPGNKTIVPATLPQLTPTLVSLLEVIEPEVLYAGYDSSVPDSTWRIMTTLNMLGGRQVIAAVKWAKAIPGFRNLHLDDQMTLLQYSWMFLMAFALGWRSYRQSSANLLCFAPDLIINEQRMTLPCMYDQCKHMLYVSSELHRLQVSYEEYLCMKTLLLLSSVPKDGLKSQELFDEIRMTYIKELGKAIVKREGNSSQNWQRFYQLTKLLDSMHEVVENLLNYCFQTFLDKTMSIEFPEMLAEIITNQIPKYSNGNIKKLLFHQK
Chain of 3',5'-cyclic-AMP phosphodiesterase 4B (Homo sapiens) (Q07343 whole entry, looked up): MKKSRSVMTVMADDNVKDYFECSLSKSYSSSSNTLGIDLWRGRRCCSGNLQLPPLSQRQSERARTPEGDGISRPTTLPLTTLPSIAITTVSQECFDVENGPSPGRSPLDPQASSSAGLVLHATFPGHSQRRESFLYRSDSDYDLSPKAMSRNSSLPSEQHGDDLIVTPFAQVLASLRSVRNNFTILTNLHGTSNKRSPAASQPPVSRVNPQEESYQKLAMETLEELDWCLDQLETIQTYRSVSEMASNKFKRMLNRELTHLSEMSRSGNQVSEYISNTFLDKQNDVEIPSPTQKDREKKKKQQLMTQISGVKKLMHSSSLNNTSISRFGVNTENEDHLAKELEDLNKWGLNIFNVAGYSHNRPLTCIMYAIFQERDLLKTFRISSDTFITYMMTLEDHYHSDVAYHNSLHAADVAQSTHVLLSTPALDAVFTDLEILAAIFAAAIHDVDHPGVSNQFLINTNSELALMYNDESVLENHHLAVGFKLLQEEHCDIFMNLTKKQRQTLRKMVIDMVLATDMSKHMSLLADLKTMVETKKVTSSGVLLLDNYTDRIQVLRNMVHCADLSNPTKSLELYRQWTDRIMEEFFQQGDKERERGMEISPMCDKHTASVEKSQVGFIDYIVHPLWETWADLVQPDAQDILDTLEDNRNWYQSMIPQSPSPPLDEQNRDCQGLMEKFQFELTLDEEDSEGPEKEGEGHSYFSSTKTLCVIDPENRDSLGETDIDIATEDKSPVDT
Chain of Cytochrome P450 1A2 (Homo sapiens) (P05177 whole entry, looked up): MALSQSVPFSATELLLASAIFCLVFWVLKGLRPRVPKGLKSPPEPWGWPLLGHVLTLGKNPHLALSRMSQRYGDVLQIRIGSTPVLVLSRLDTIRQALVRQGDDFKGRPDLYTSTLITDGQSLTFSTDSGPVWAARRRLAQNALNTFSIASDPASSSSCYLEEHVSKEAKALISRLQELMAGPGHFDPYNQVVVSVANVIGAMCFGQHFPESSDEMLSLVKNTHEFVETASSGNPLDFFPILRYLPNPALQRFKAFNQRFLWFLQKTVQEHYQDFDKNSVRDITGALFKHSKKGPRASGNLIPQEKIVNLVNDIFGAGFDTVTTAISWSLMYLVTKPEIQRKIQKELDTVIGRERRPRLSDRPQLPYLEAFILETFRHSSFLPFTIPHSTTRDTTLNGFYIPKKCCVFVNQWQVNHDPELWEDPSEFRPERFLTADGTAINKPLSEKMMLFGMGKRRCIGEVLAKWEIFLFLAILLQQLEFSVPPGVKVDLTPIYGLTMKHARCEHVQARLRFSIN
Chain of Guanine nucleotide-binding protein G(i) subunit alpha-1 (Homo sapiens) (P63096 whole entry, looked up): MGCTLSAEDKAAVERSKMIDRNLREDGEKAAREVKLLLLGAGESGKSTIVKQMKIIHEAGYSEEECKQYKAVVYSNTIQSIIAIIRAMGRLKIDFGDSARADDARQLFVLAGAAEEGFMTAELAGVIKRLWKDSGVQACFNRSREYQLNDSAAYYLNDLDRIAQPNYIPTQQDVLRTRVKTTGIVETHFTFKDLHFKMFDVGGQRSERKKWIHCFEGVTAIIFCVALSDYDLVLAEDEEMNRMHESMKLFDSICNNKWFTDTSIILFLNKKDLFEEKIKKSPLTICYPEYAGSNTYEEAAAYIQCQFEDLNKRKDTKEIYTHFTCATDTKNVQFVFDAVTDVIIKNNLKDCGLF
Chain of Alpha-galactosidase A (Homo sapiens) (P06280 whole entry, looked up): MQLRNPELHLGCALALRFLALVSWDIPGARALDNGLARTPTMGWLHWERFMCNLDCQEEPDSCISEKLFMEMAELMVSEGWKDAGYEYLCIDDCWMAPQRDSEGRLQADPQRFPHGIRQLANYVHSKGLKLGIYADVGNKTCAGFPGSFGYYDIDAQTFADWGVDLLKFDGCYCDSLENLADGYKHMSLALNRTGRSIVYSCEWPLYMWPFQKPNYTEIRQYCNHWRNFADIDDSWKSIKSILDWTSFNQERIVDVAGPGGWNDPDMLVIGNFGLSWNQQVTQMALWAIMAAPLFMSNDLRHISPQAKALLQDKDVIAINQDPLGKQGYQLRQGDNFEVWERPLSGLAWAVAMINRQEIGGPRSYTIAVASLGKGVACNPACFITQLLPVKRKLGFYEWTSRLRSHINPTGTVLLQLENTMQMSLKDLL
Chain of Pyruvate kinase PKM (Homo sapiens) (P14618 whole entry, looked up): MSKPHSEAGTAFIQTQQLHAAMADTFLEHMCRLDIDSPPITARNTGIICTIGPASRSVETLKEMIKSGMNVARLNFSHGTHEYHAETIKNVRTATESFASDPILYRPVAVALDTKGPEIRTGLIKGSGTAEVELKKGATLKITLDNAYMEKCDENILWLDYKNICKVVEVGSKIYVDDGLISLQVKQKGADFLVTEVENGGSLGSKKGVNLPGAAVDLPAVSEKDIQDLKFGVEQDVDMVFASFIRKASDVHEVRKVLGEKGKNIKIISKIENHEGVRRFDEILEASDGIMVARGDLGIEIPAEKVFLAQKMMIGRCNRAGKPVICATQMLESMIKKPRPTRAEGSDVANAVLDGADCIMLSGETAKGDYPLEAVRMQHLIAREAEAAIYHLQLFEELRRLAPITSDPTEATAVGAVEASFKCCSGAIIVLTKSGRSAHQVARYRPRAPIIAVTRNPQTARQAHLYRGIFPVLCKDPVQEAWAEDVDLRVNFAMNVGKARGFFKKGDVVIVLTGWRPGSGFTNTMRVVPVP
Chain of Cytochrome P450 3A4 (Homo sapiens) (P08684 whole entry, looked up): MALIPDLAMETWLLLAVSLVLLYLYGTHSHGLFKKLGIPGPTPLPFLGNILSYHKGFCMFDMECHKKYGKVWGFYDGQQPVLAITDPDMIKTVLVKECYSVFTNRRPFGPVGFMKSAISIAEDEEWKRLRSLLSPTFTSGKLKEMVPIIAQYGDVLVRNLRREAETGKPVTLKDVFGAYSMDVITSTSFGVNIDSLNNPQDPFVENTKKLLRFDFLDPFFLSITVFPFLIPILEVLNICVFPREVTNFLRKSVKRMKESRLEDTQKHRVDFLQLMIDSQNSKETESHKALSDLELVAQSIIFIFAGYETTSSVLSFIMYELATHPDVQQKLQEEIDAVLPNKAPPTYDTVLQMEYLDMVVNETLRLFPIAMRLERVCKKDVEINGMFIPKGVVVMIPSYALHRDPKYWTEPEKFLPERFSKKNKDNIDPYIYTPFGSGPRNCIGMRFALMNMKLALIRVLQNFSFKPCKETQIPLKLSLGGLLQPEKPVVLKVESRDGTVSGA

SMILES: C#C[C@@]1(O)CC[C@H]2[C@H]3CCC4=Cc5oncc5C[C@]4(C)[C@@H]3CC[C@@]21C
- activity change, negative = inhibition [1]: -22.8% [at 38 µM]
- Potency [2]: 12.6 µM (active)
- activity, negative = inhibition [3, 16]: 6.25% [at 38 µM]
- Potency [4]: > 46 µM
- Potency [5]: > 46 µM
- Potency [6]: inactive

SMILES: COC(=O)[C@H]1[C@H]2C[C@H]3c4[nH]c5ccccc5c4CCN3C[C@@H]2CC[C@@H]1O
- activity change, negative = inhibition [1]: 3.48% [at 38 µM] and 8.69% [at 38 µM]
- activity change, negative = inhibition [7]: -14.1% [at 38 µM]
- activity, negative = inhibition [3, 16]: 1% [at 38 µM] and -19.7% [at 38 µM]
- Potency [6]: inactive
- Potency [8]: inactive
- outcome [9]: inactive
- outcome [10]: inactive
- outcome [11]: inactive
- outcome [12]: inactive
- outcome [13]: inactive
- Potency [14]: inactive

SMILES: CC(C)C[C@H]1C(=O)N2CCC[C@@H]2[C@]2(O)O[C@](NC(=O)[C@H]3C=C4c5cccc6[nH]c(Br)c(c56)C[C@H]4N(C)C3)(C(C)C)C(=O)N12
- activity change, negative = inhibition [1]: -28.4% [at 17.2 µM]
- Potency [2]: inactive
- activity, negative = inhibition ([3]; at 17.2 µM (top of the series)): -20.4%
- activity, negative = inhibition ([3]; at 38 µM (top of the series)): -18.7%
- Potency [4]: > 46 µM and > 20.6 µM
- Potency [5]: > 46 µM and > 20.6 µM
- Potency [6]: inactive
- Potency [8]: inactive
- outcome [9]: inactive
- Potency [15]: inactive
- outcome [11]: inactive
- outcome [12]: inactive
- outcome [13]: inactive
- Potency [14]: inactive

SMILES: O=C(Nc1ccc2c(c1)Cc1ccccc1-2)[C@@H]1[C@H](C(=O)O)[C@]2(Cl)C(Cl)=C(Cl)[C@@]1(Cl)C2(Cl)Cl
- activity change, negative = inhibition [1]: 9.85%
- Potency [2]: 3.16 µM (active)
- activity, negative = inhibition [3, 16]: 4.65%
- Potency [4]: > 46 µM
- Potency [5]: > 9.22 µM
- Potency [6]: inactive
- Potency [8]: inactive

— PubChem BioAssay (NCATS)
